ERK EGF block – qHTS Assay for Inhibitors of the ERK Signaling Pathway using a Homogeneous Screening Assay; Stimulation with EGF. HEK293-V1b, EGF-stimulated phospho-ERK AlphaScreen. 130,000 compounds, 0.41% hits. Potency, µM (series often up to 11.5 µM), for inactives: at the top dose activity change, negative = inhibition, most hits filed as inhibitors; active = well fitted inhibition curve with a large enough effect;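 also: plate controls were stimulated vehicle wells for no effect and unstimulated vehicle basal for full effect; nearly all actives have a fitted effect of over 55% in size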
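Phospho-ERK1/2 measured by AlphaScreen (SureFire) after 5 min 25 nM EGF stimulation of V1b-expressing HEK293 cells preincubated 30 min at 37C with titrated compounds; data scaled to DMSO and EGF controls, Hill-fitted AC50.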
Numbers without * were called inactive; [ ] = dose if it differs, or a comment. The entries come from a sample that favours hits as a whole. Potency is read from the fitted curve at half-maximal effect.

SMILES	ERK EGF block
COc1ccc(CCNC(=O)c2ccc(C)s2)cc1OC	-15%
N#C/C(C(N)=O)=c1/ccc2c(c1)N1C3=C(CCCC3)CC3CCCCC31N=2 (configuration not stated)	7.9µM*
CC(C)CN1CCC(=O)N([C@H](CSc2ccc(Br)cc2)c2ccccc2)CC1	-1%[57.5 µM]
O=[N+]([O-])c1ccc(N2CCN(c3ccccc3O)CC2)c(Cl)c1	21%
CC(C)CN1CC[C@@]2(CCCN(S(=O)(=O)c3ccccc3)C2)C1	-6%
C[C@@H]1Oc2ccccc2C=C1/C=C/C(=O)O	1%
CCC1=NN2C(=N)/C(=C\c3cccn3-c3ccc(Cl)cc3)C(=O)N=C2S1	-4%
COC(=O)[C@@H]1C[C@H]1[C@@H](NS(=O)(=O)c1ccc(-c2ccccc2)cc1)c1ccccc1	6%
CN1/C(=C\C(=O)CSc2nncn2C)C(C)(C)c2ccccc21	2%
COc1ccc2c(c1)O[C@H](c1ccc3c(c1)OCO3)[C@@H](OC(=O)NS(=O)(=O)c1ccc(C)cc1)C2=O	-9%
CC(C)(CO)[C@@H](O)C(=O)NCCCO	-12%
CCCCCCCC1=CC2=C(Cl)C(=O)C(C)(OC(C)=O)C(=O)C2=CO1 (configuration not stated)	10%
Oc1[nH]c2ccccc2c1N=Nc1ccc(F)cc1	-1%
O=C(/C=C/c1ccncc1)c1cc(Cl)ccc1O	9%[57.5 µM]
COc1cccc(NCc2cc(=O)oc3cc(-c4ccccc4)c(O)cc23)c1	28µM*
COc1ccc(Nc2c(-c3ccc(C)cc3)nc3cnccn23)cc1	-4%
CC(C)[C@@H]1NC(=O)c2cc([N+](=O)[O-])cc(I)c2OCC[C@@H](C(N)=O)NC(=O)[C@H](CCC(=O)O)NC1=O	-5%
O=[N+]([O-])c1cccc(C(=S)N2CCN(c3ccccc3)CC2)c1	6%
CC1CCN(C2=C(NS(=O)(=O)c3ccccc3)C(=O)c3ccccc3C2=O)CC1	18µM*
Cc1ccc2c(Cl)c(C(=O)Nc3ccc4c(c3)OCO4)sc2c1	0%
CCN1C(=O)/C(=C\C=C2/C=CC=CN2CC)SC1=S	25µM*
C=CCOC(=O)C1(C(NC(=O)OC)c2ccccc2)C(=O)Cc2ccccc21 (configuration not stated)	5%
Cc1scc(C(=O)N2CCN(c3ccc(Cl)cc3)CC2)c1C	-7%
N[C@H](Cc1cnc[nH]1)C(=O)O	-13%
Cc1cc(N=Nc2ccc(Cl)cc2)cc(CN2CCCC2)c1O	32µM*
SMILES	ERK EGF block
CN(C)Cc1nnnn1-c1cccc(-n2nnnc2CN(C)C)c1	3%[57.5 µM]
COc1ccc(/C=N/NC(=O)c2ccccc2O)cc1Cn1nnc2ccccc21	-14%[57.5 µM]
COCCN1C(=O)/C(=C/c2ccc(N3CCCC3)cc2C)SC1=S	22µM*
COc1ccc(N2CCC(CNC(=O)Nc3ccc(C)c(C)c3)C2)cc1 (configuration not stated)	3%
O=c1cc(O)c2ccc(O)cc2o1	-9%[57.5 µM]
COc1c(C2=CC(=O)N(C)C2=O)c2c(n1C)C(=O)c1ccccc1C2=O	-5%
C=CC[n+]1c(/C=C2\C=Cc3cc(C)ccc3N2CC)ccc2ccccc21	22µM*
COc1ccc(-c2cc(C(F)F)n3ncc(C(=O)Nc4c(C)n(C)n(-c5ccccc5)c4=O)c3n2)cc1	6%
CCCCC#Cc1nc(NC)c2ncn([C@@H]3O[C@@H](CO)[C@H](O)[C@H]3O)c2n1	-2%
CS(=O)(=O)n1nc(-c2ccc(Cl)cc2)nc1N	-5%
CN(C)c1ccc(/C=N/NC(=O)c2ccccn2)cc1	-9%[57.5 µM]
Cn1c(=O)c2ncn(CC(=O)Nc3nc(-c4ccc(Cl)cc4)cs3)c2n(C)c1=O	-5%
COC(=O)c1ccccc1NC(=O)COC(=O)c1ccccc1N=Nc1ccc(N(C)C)cc1	14µM*
COc1ccc(-c2csc(NC(=O)c3ccccc3C(=O)O)n2)cc1	5%
O=C(Oc1cccc(Nc2ncnc3ccccc23)c1)c1cccnc1	14µM*
CN(C)S(=O)(=O)c1ccc(C(=O)NCC(=O)N/N=C/c2ccco2)cc1	-4%
COc1ccc(/C(C)=N/N=C(N)N)c(OC)c1	-5%[57.5 µM]
CC1=NN(c2ccc(Cl)cc2)C(=O)/C1=C\c1cccn1-c1ccc(S(N)(=O)=O)cc1	25µM*
Cc1sc2ncnc(N/N=C/c3ccccc3O)c2c1C	4%
COc1ccc(/C=C/C(=O)O)cc1Cl	-2%[57.5 µM]
Cc1ccc(Nc2c(-c3ccccc3O)nc3cnccn23)cc1	25µM*
CCOC(=O)C1CCN(C(=O)c2sccc2Cl)CC1	3%[57.5 µM]
CCOC(=O)C1CCN(S(=O)(=O)c2ccc(C(C)(C)C)cc2)CC1	0%
N#CCCCCN1CCCC1	-2%[57.5 µM]
COC(=O)c1ccc(C(/C=C/[C@@H](C)C(=O)NCCc2c[nH]c3ccccc23)NC(=O)OCc2ccccc2)cc1 (some centres not stated)	-6%
SMILES	ERK EGF block
O=C(NC(=S)Nc1ccccc1N1CCN(C(=O)c2ccccc2)CC1)c1cccs1	6%[57.5 µM]
N.N.N.N.N.N.N.N.N.N.N.N.N.N.O.O.[Cl-].[Cl-].[Cl-].[Cl-].[Cl-].[Cl-].[Ru].[Ru].[Ru]	16µM*
CN(C)CCCN(C(=O)c1ccc2c(c1)CCCC2)c1nc2ccc(Cl)cc2s1	20µM*
CC(=O)N1CCC2(CC1)CCN(c1ncccn1)CC2	9%
Nc1ncnc(N2CCc3ccccc32)c1[N+](=O)[O-]	-2%
COC(=O)[C@@]1(Cc2ccc(OC)cc2)[C@H]2c3cc(C(=O)N(C)C)n(Cc4cccc5ccccc45)c3C[C@H]2CN1C(=O)c1ccccc1	-10%
CC(C)(C)OC(=O)NCCCCC1=CC2=CC(=O)C(C)(OC(=O)CCc3ccccc3)C(=O)C2=CO1 (configuration not stated)	-6%
COc1cc(C2c3cc4c(cc3C(OC3OC5COC(C)O[C@@H]5C(O)C3O)C3COC(=O)C23)OCO4)cc(OC)c1O (some centres not stated)	3%
CN(C)c1nc(N(C)C)nc(N2CC(=O)N(c3ccccc3)C2=N)n1	4%
CC(C)(C)NCC(O)COc1nsnc1N1CCOCC1 (configuration not stated)	8%
COc1ccc(-n2nc([N+](=O)[O-])c(=NCCc3ccc(OC)c(OC)c3)n2O)cc1	0%
CCOC(=O)Nc1ccc(C(=O)/C=C/c2ccccc2)cc1	-6%[57.5 µM]
OC(CNCCC1C=Nc2ccccc21)Cn1c2ccc(Cl)cc2c2cc(Cl)ccc21 (configuration not stated)	22µM*
C=CS(=O)(=O)c1ccc(Oc2ccc(S(=O)(=O)C=C)cc2)cc1	13µM*
CC1CCC2=C1C[C@H](C(C)(C)O)CC[C@@H]2C (some centres not stated)	-13%
COc1ccc(NS(=O)(=O)c2ccc(I)cc2)cc1N1CCN(C)CC1	-8%

High-throughput results as filed in PubChem BioAssay.
